Drawing on PubChem BioAssay (NCATS), this text covers Potency and activity (max response) for twelve molecules.

Values joined by “and” are separate entries in the source; they are usually repeats but may differ in a detail not shown here. Identical values can stand only once. Records with an inconclusive call do not appear. Unmarked numbers belong to inactive results. Active and inactive are the calls of the source. Calls come from the whole dose curve; as a rule, active = well fitted curve in the direction sought with a large enough effect; inconclusive = small, poorly fitted or top-dose-only effect, or another doubt; inactive = no such curve, though single readings can be large; an effect the other way counts as inactive or inconclusive.

The nature of assay [1]: Viability qHTS for spleen associated tyrosine kinase inhibitor (SYKi) naive MV4-11 cells (AID 1963823). Note: nearly all actives have a fitted effect of over 40% in size. The conditions noted are these: MV4-11 AML viability, CellTiter-Glo luminescence, 72 h; series mostly up to 45 µM. An outline of the steps:
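qHTS, SYK inhibitor-naive MV4-11; 500 cells/well; 72 hr compound exposure, 37 C; CellTiter-Glo added, 10 min RT; luminescence read.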
(Quantitative high-throughput screening tests each substance at several concentrations.)

Assay [2] in a line: Viability qHTS for spleen associated tyrosine kinase inhibitor (SYKi) drug resistant MV4-11 cells (AID 1963824). Note: nearly all actives have a fitted effect of over 35% in size. The conditions noted are these: SYKi-resistant MV4-11 viability, CellTiter-Glo, 72 h; series mostly up to 45 µM. An outline of the steps: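 CellTiter-Glo luminescence, read 10 min after reagent addition, reports viability after a 72 hr compound exposure. Cells are an MV4-11 line made resistant to SYK inhibition, seeded at 500 per well onto compound-containing plates.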

A short description of assay [3]: Quantitative highthroughput screen to assess conditional lethalithy of NOMO1 cells grown in RPMI1640 with untreated serum (RPMI+s) (AID 1963876).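 For Viability: 100% = DMSO wells and 0% = empty wells without cells.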 Note: nearly all actives have a fitted effect of over 35% in size. The conditions noted are these: NOMO1 AML cells in RPMI+serum, CellTiter-Glo viability, 48 h; series mostly up to 45.8 µM. An outline of the steps: (§1)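 Each medium arm—HPLM with 10% dialyzed FBS, or RPMI1640 with 5 mM glucose and 10% untreated or dialyzed FBS—was screened against an 11-point, 3-fold compound titration for 48 h at 37 °C, with CellTiter-Glo luminescence as endpoint.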
A general note: In ATP-based viability assays light output follows the ATP content of the culture.

Assay [4] can be described thus: Quantitative highthroughput screen to assess conditional lethalithy of NOMO1 cells grown in RPMI1640 with dialyzed fetal bovine serum (RPMI+ds) (AID 1963877).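 For Viability: 100% = DMSO control wells and 0% = empty wells.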 Note: nearly all actives have a fitted effect of over 30% in size. Conditions: NOMO1 in RPMI+dialyzed FBS viability, ATP luminescence, 48 h; series mostly up to 45.8 µM. An outline of the steps:
as §1

A short description of assay [5]: Quantitative highthroughput screen to assess conditional lethalithy of P12 Ichikawa cells grown in Human Plasma-Like Medium with dialyzed fetal bovine serum (HPLM+ds) (AID 1963879). Note: nearly all actives have a fitted effect of over 35% in size. Conditions: ATP luminescence, 48 h; Potency: viability; series mostly up to 45.8 µM. An outline of the steps:
as §1

The nature of assay [6]: Quantitative highthroughput screen to assess conditional lethalithy of P12 Ichikawa cells grown in RPMI1640 with dialyzed fetal bovine serum (RPMI+ds) (AID 1963880).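 For Viability: 100% = DMSO wells and 0% = empty wells on each plate.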 Note: nearly all actives have a fitted effect of over 35% in size. The conditions noted are these: ATP luminescence, 48 h; Potency: P12-Ichikawa viability; series mostly up to 45.8 µM. An outline of the steps: as §1
Assay [7] in a line: Quantitative highthroughput screen to assess conditional lethalithy of P12 Ichikawa cells grown in RPMI1640 with untreated serum (RPMI+s) (AID 1963881).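 For Viability: 100% = DMSO wells and 0% = empty wells without cells.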 Note: nearly all actives have a fitted effect of over 35% in size. The conditions noted are these: ATP luminescence, 48 h; Potency: viability; series mostly up to 45.8 µM. An outline of the steps:
as §1

A short description of assay [8]: Quantitative highthroughput screen to assess conditional lethalithy of SEM cells grown in Human Plasma-Like Medium with dialyzed fetal bovine serum (HPLM+ds) (AID 1963882). Note: nearly all actives have a fitted effect of over 35% in size. Conditions: SEM B-ALL cells in HPLM+ds, CellTiter-Glo viability, 48 h; series mostly up to 45.8 µM. An outline of the steps: as §1
Assay [9] can be described thus: Quantitative highthroughput screen to assess conditional lethalithy of SEM cells grown in RPMI1640 with unreated serum (RPMI+s) (AID 1963883).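 For Viability: 100% = DMSO wells and 0% = empty wells without cells.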 Note: nearly all actives have a fitted effect of over 35% in size. The conditions noted are these: SEM B-ALL cells, CellTiter-Glo viability, 48 h; series mostly up to 45.8 µM. An outline of the steps:
as §1

Assay [10] is described as follows: Cellular viability qHTS for adrenocortical cancer (ACC) cell line SW-13 (AID 1963989).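 For activity (max response): cells grown in serum-free medium with ITS supplement; % is set by controls: 0 for no effect and ±100 for the full control effect.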 Note: nearly all actives have a fitted effect of over 65% in size. Conditions: SW-13 ACC cells viability, CellTiter-Glo, 48 h; activity (max response): hits give low values. An outline of the steps: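 Compound titrations (up to 46 uM final, in DMSO) were applied to SW-13 cells for 48 h at 37C/5% CO2. Reading used CellTiter-Glo after 20 min at room temperature; fitted curves yielded IC50 and efficacy.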

The nature of assay [11]: Cellular viability qHTS for adrenocortical cancer (ACC) cell line NCI-H295R (AID 1963990). Note: nearly all actives have a fitted effect of over 60% in size. The conditions noted are these: CellTiter-Glo ATP luminescence, 48 h; series mostly up to 46.1 µM. An outline of the steps: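 Readout: CellTiter-Glo luminescence, 20 min RT. Exposure: 48 h, 37C/5% CO2. Cells: NCI-H295R, ITS-DMEM serum-free. Range: up to 46 uM. Analysis: 4PL fit, IC50 plus efficacy.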

The nature of assay [12]: Quantitative highthroughput screen to assess conditional lethalithy of SEM cells grown in RPMI1640 with dialyzed fetal bovine serum (RPMI+ds) (AID 1963884).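 For Viability: 100% = DMSO control wells and 0% = empty wells without cells.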 Note: nearly all actives have a fitted effect of over 35% in size. Conditions: SEM B-ALL cells, RPMI+dialyzed FBS, CellTiter-Glo viability, 48 h; series mostly up to 45.8 µM. An outline of the steps: as §1
Potency is the fitted concentration of half-maximal effect.

With `Nc1[nH]nc2nnc(-c3c(-c4ccccc4)nn4ccccc34)cc12`, the Potency is 9.2 µM (active) in assay [1]; 16.4 µM (active) in assay [2]; 1.48 µM (active) in assay [3]; 2.64 µM (active) in assay [4]; 8.33 µM (active) in assay [5]; 13.2 µM (active) in assay [6]. Besides, the Potency in assay [7] is 7.43 µM (active); in assay [8], 23.5 µM (active); in assay [9], 23.5 µM (active). In [10], the activity (max response) is -4.73%. Also, the Potency result in assay [11] is “inactive”.
Regarding `O=C(O)CCNC(=O)c1ccc(N=Nc2ccc(O)c(C(=O)O)c2)cc1`, the Potency entry in assay [1], in assay [2], in [3], in [4], in [5] and in assay [6] was “inactive” throughout. Besides, the Potency result in assay [7], in assay [8], in assay [9], in assay [12] and in assay [11] was “inactive” in each case. Also, the activity (max response) in assay [10] was 4.01% and 3.9%.
For the molecule `CN1CCN(c2ccc(C(=O)Nc3n[nH]c4ccc(Cc5cc(F)cc(F)c5)cc34)c(NC3CCOCC3)c2)CC1`, the Potency is 209 nM (active) and 164 nM (active) in [1]; 326 nM (active) and 372 nM (active) and 411 nM (active) in assay [2]; 26.3 µM (active) in assay [3]; 20.9 µM (active) in [4]; 23.4 µM (active) in [5]; 18.6 µM (active) in assay [6]. Moreover, the Potency is 23.4 µM (active) in [7], 5.24 µM (active) in [9], 3.71 µM (active) in [12] and 3.16 µM (active) in assay [10].
Take `CC1(C)O[C@H]2CC(=O)OC[C@]23[C@H]2CC[C@@]4(C)[C@H](c5ccoc5)OC(=O)[C@H]5O[C@]54[C@]2(C)C(=O)C[C@@H]13`: the Potency result in assay [1], in assay [2], in [3], in [4], in assay [5] and in assay [6] was “inactive” throughout. For the same molecule, the Potency entry in assay [7], in assay [9], in assay [12] and in [11] was “inactive” throughout.
Regarding `CC(=O)N(O)CCCCCNC(=O)CCC(=O)N(O)CCCCCNC(=O)CCC(=O)N(O)CCCCCN`, the Potency in assay [1] is 6.61 µM (active); in assay [2], 5.9 µM (active); in [3] it was 0.0186 µM (active); in assay [4], 0.0831 µM (active); in assay [5], 0.0047 µM (active); in assay [6], 0.0741 µM (active). The Potency in [7] was 0.0588 µM (active); in [10], 28.2 µM (active). Moreover, the Potency entry in assay [11] was “inactive”.
As for `CC(=O)CC(c1ccccc1)c1c(O)c2ccccc2oc1=O` (centres undefined), the Potency result in [1], in assay [2], in assay [3], in [4], in [5] and in assay [6] was “inactive” each time. The Potency result in assay [7], in [8], in assay [9], in assay [12] and in [11] was “inactive” each time. The activity (max response) in [10] was -5.83% and 0.968%.
With `Nc1[nH]c(=O)ncc1F`, the Potency entry in [1], in assay [2], in assay [3], in assay [4], in assay [5] and in assay [6] was “inactive” throughout. Further, the Potency result in assay [7], in [8], in assay [9] and in [12] was “inactive” each time. Also, the activity (max response) in [10] is 6.88%.
As to `Cc1nc(N)ncc1-c1nc(N2CCOCC2)c2sc(C(C)(C)O)cc2n1`, the Potency is 2.59 µM (active) and 3.32 µM (active) in assay [1]; 3.66 µM (active) and 5.9 µM (active) in assay [2]; 0.209 µM (active) in assay [3]; 0.332 µM (active) in assay [4]; 0.0833 µM (active) in [5]; 0.372 µM (active) in [6]. The Potency in [7] is 0.372 µM (active); in assay [8], 0.148 µM (active); in [12], 0.0743 µM (active); in [11] it was 2.24 µM (active).
As for `CCCCc1oc2ccc(NS(C)(=O)=O)cc2c1C(=O)c1ccc(OCCCN(CCCC)CCCC)cc1`, the Potency in assay [1] was 6.68 µM (active) and 2.59 µM (active) and 6.61 µM (active); in [2], 2.99 µM (active) and 2.91 µM (active) and 6.61 µM (active); in assay [3] it was 1.18 µM (active); in assay [4], 2.09 µM (active); in [5], 8.33 µM (active); in assay [6] it was 9.35 µM (active). In addition, the Potency is 8.33 µM (active) in [7]; 11.6 µM (active) and 3.98 µM (active) in assay [10]; 4.11 µM (active) and 4.47 µM (active) in assay [11].
On to `COc1cc(C)c(Sc2cnc(NC(=O)c3ccc(CNC(C)C(C)C)cc3)s2)cc1C(=O)N1CCN(C(C)=O)CC1` (centres undefined), for which the Potency in assay [1] was 5.25 µM (active) and 5.17 µM (active); in assay [2], 7.42 µM (active) and 8.2 µM (active); in assay [8], 7.43 µM (active); in assay [9], 5.26 µM (active); in [12], 5.26 µM (active); in assay [10] it was 17.8 µM (active). Besides, the Potency in assay [11] is 7.94 µM (active). Also, the Potency entry in [3], in assay [4], in [5] and in [7] was “inactive” throughout.
Take `CN1CC[C@@H](c2c(O)cc(O)c3c(=O)cc(-c4ccccc4Cl)oc23)[C@@H](O)C1`: the Potency in assay [1] is 0.525 µM (active); in assay [2] it was 0.296 µM (active); in assay [3], 0.469 µM (active); in assay [4], 0.418 µM (active); in assay [5], 0.743 µM (active); in assay [6], 0.59 µM (active). The Potency is 0.372 µM (active) in assay [8]; 0.418 µM (active) in [9]; 0.469 µM (active) in [12]; 2.24 µM (active) in [10]; 1.26 µM (active) in assay [11].
As for `COc1ccc2nc3cc(Cl)ccc3c(Nc3cc(CN4CCCC4)c(O)c(CN4CCCC4)c3)c2n1`, the Potency in assay [1] is 0.742 µM (active); in assay [2], 1.05 µM (active); in [8], 16.6 µM (active); in assay [11] it was 5.62 µM (active). Moreover, the Potency entry in assay [3], in assay [4], in [5] and in assay [6] was “inactive” in each case.
